Compound activity deposited in PubChem by National Center for Advancing Translational Sciences (NCATS).
JMJD2A Tudor – inhibitors of human JMJD2A Tudor domain | O75164 | AlphaScreen JMJD2A-Tudor / H3K4me3 peptide binding | Potency, µM (top dose mostly 114 µM), for inactives: at the highest dose activity change, negative = inhibition, actives largely listed as inhibitors | 390,000 compounds, 4.4% hits | AID 504339; further: potency means the concentration at half of the fitted maximal effect; on the % scale 0 is the no-effect control and ±100 the full control effect; nearly all actives have a fitted effect of over 50% in size
Target sequence (O75164 whole entry, looked up, the tested form may be a part): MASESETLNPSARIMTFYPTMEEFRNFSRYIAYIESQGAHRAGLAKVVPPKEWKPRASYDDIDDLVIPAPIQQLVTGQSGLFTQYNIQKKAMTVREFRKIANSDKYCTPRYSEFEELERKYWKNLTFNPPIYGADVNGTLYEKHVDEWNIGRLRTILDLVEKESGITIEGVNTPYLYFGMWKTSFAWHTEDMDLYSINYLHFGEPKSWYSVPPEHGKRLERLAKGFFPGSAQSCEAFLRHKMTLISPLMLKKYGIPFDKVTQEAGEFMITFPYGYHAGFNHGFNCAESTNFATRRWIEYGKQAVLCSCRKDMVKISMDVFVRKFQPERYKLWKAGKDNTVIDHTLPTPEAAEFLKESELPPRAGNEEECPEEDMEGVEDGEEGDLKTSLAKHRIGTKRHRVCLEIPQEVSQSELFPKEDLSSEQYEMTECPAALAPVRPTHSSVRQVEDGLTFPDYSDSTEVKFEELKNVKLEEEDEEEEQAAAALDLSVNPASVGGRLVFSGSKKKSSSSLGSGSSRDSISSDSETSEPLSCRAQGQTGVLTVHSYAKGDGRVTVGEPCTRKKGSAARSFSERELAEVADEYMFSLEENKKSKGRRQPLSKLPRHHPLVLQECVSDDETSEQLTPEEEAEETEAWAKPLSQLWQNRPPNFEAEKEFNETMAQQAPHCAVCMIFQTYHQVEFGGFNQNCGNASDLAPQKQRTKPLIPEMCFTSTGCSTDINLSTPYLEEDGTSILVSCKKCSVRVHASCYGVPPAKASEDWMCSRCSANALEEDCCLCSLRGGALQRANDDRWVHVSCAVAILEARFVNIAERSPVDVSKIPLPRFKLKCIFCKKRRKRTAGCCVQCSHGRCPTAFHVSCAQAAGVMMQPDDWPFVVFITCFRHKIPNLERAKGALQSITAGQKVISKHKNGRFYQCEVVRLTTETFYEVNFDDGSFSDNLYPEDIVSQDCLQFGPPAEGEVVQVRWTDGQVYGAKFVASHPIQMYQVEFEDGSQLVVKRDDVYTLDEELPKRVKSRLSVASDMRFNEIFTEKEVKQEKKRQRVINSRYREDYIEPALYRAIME
HP1b binding inh – inhibitors of HP1-beta chromodomain binding to methylated histone tails; Potency, µM (doses to about 114 µM), inactives show at the highest dose activity change, negative = inhibition, hits mostly inhibitors; AID 540317; 390,000 compounds, 0.56% hits; AlphaScreen HP1-beta / biotin-H3K9me3 peptide binding; P83916; further: potency means the concentration at half of the fitted maximal effect; nearly all actives have a fitted effect of over 70% in size
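AlphaScreen: HP1-beta (50 nM) preformed 30 min with biotin-H3(1-18)K9me3 peptide (50 nM) in PBS pH 7.4, 0.01% Tween-20. Compound added for 30 min at RT, then streptavidin donor/nickel chelate acceptor beads (10 ug/mL) for 30 min.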
BAZ2B block – blocks human BAZ2B | Q9UIF8 | AlphaScreen BAZ2B-H3K14Ac peptide displacement | Potency, µM (doses to about 114 µM), for the others: at the top dose activity change, negative = inhibition, actives largely listed as inhibitors | 360,000 compounds, 4.4% hits; further: potency means the concentration at half of the fitted maximal effect; on the % scale 0 is the no-effect control and ±100 the full control effect; nearly all actives have a fitted effect of over 60% in size
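Compounds, titrated to a top concentration of 110 uM, were incubated 30 min at room temperature with preformed BAZ2B/acetyl-K14 H3 peptide complex (50 nM each). Proximity signal was measured by AlphaScreen after 20 min with beads.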
CtBP-E1A blk – CtBP/E1A binding inhibition; activity change, % (test concentration not listed); 340,000 compounds, 0.49% hits; AlphaScreen GST-E1A/His-CtBP binding, 1536-well; hits give low values; in the data active means activity change below about -65%; inconclusive means mostly about -30% to -63%; further: on the % scale 0 is the no-effect control and ±100 the full control effect
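AlphaScreen with 125 nM GST-E1A and 125 nM His-CtBP (5X stocks) in Tris pH 8.0, 300 mM NaCl, BSA, Tween 20, TCEP. Compounds preincubated 2 h at 37 deg C, then glutathione donor/nickel acceptor beads added for 1 h at 37 deg C in dark.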
G9a inh – G9a (human) methyltransferase inhibition. Q96KQ7. G9a H3K9 monomethylation, AlphaScreen, 2 h. Potency, µM (series often up to 102 µM), for inactives: at the highest dose activity, negative = inhibition, usual class: inhibitors. 350,000 compounds, 8.8% hits; further: potency means the concentration at half of the fitted maximal effect; on the % scale 0 is the no-effect control and ±100 the full control effect; nearly all actives have a fitted effect of over 75% in size
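Compounds were preincubated with 20 nM G9a for 15 min, after which biotinylated H3K9 peptide (500 nM) and SAM (20 uM) started a 2 h room-temperature reaction. Monomethylated product was quantified by antibody-based AlphaScreen chemiluminescence.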
Six1-Eya2 inh – blocks human Six1 binding to Eya2 | Q15475+O00167 | AlphaScreen GST-Six1/His-Eya2 binding, biochemical; hits give low values | activity change, % (concentration not given with the values) | 360,000 compounds, 0.56% hits; in the data active means activity change below about -65%; inconclusive means mostly about -30% to -63%; further: on the % scale 0 is the no-effect control and ±100 the full control effect
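Compounds are tested against tagged Six1 and Eya2 proteins bridged by glutathione donor and nickel acceptor beads; after a one-hour incubation at 37 °C without light, AlphaScreen emission is recorded.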
* marks the source's active call; other numbers are inactive results; ? = inconclusive; · = not tested or not shown; [ ] = another dose, or the depositor's remark. In the library only some 10% were active in any assay of this set; here they are far more common. Unless noted, the call rests on the fitted dose curve; in most records, active means well fitted inhibition curve with a large enough effect; inconclusive means small, poorly fitted or top-dose-only effect; inactive means no such curve, though single readings can be large or run the other way.

SMILES	JMJD2A Tudor	HP1b binding inh	BAZ2B block	CtBP-E1A blk	G9a inh	Six1-Eya2 inh
O=C(CNc1ccc2ccccc2c1)N/N=C/C=C/c1cccc([N+](=O)[O-])c1	?	16%	89µM*	3	3.2µM*	-9
Cc1cc(C2=NNC(=Nc3ccc(S(=O)(=O)N4CCOCC4)cc3)SC2)c(C)n1C	?	-22%	-28%	-1	32µM*	-13
C(=Nc1ccc(Nc2ccccc2)cc1)c1ccc2ccccc2c1	?	?	35µM*	?	1.6µM*	?
Cc1ccc(NC(=O)C2CCCN(S(=O)(=O)c3cnc[nH]3)C2)cc1C (stereo not drawn)	-32%	22%	8%	0	-8%[59 µM]	11
CCc1nnc(NS(=O)(=O)c2ccc(NC(=S)NC(=O)c3ccc(OC)cc3)cc2)s1	-17%	-11%	-11%	-12	?	14
Cc1cc(-c2ccccc2N)n[nH]1	-12%	19%	?	-3	50µM*	3
O=C(COc1ncnc2scc(-c3ccc(F)cc3)c12)NCc1ccco1	-19%	0%	-35%	1	·	4
Cc1[nH]c(=S)c(C#N)c(-c2ccccc2)c1C(=O)Nc1ccccc1	79µM*	-3%	-15%	1	?	0
COc1ccccc1OC(C)C(=O)NCC1(N2CCOCC2)CCCCC1 (stereo not drawn)	-23%	18%	-1%	·	7%[59 µM]	·
COc1ccc(CC(=O)Nc2nc(-c3ccc(OC)c(OC)c3)cs2)cc1OC	?	-20%	?	-11	-17%	-12
COc1ccc(-c2nc3c(n2O)CCc2c-3no[n+]2[O-])cc1	-11%[11.4 µM]	-4%	-32%	0	50µM*	-1
Cc1ccc(N=Cc2c(O)ccc3ccccc23)cc1F	56µM*	0%	7%	12	1.3µM*	1
Cc1ccc(S(=O)(=O)N2CCN(C(C)C)CC2)cc1	-10%	38%	-5%	0	-6%	-6
COc1cc(-c2noc(-c3cccc(Cl)c3)n2)cc(OC)c1OC	2%	31%	33%	5	27%[59 µM]	9
O=C(O)c1cc2nc(-c3cccs3)cc(C(F)(F)F)n2n1	-34%	20%	50µM*	-13	71µM*	?
COc1ccc(-c2ccc3c(c2)S(=O)(=O)c2cccc(C(=O)N4CCN(C5CCCCC5)CC4)c2C3=O)cc1OC	79µM*	-11%	·	-1	·	-21
COc1ccc(-c2cc(C)no2)cc1S(=O)(=O)N1CC(=O)Nc2ccccc21	-13%	18%	-31%	0	50µM*	0
CCOc1ccc(CN2CCC(=O)NC2=O)cc1	6%	32%	-6%	10	12%	1
Cc1nc(N)sc1N=Nc1ccccc1C(F)(F)F	50µM*	35µM*	28µM*	0	40µM*	-25
O=C1c2ccccc2C(=O)c2c([N+](=O)[O-])ccc(O)c21	?	-11%	?	-28	-25%[59 µM]	-28
Fc1ccc(C2c3cccn3CCN2C(=S)Nc2cccc(F)c2)cc1 (stereo not drawn)	-23%	-11%	?	4	-46%	-20
COc1ccc(-c2cn3cccnc3n2)cc1NC(=O)c1ccc(Br)o1	?	36%	?	-20	2.8µM*	-16
NC(=O)c1ccsc1NC(=O)COC(=O)c1ccc(Cl)nc1	-13%	18%	17%	-18	-24%	2
